In general, inhibition refers to the drop in the measured response relative to a control, in per cent.

Structures are written as SMILES. Values without a mark were called inactive. Active and inactive are the calls of the source.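 The calls were made as follows: active = blocks over 70% of labeled estradiol binding at 10 µM, or over a set limit at 100 nM; inactive = the rest.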

The target in this experiment is Estrogen receptor beta (Homo sapiens) (UniProt Q92731). Briefly: displacement of fluorescent estrogen from ERbeta – cell-based, Cos7 ERbeta-GFP, flow cytometry, primary screen (AID 1210).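 Also: 0% = DMSO vehicle wells and 100% = complete loss of labeled estradiol signal.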 The settings on record: fluorescent estrogen binding, at 10 µM, hits give high values. In general terms: In flow cytometry, cells or beads pass a laser one at a time.
Sequence of Estrogen receptor beta (Homo sapiens) (Q92731 whole entry, looked up): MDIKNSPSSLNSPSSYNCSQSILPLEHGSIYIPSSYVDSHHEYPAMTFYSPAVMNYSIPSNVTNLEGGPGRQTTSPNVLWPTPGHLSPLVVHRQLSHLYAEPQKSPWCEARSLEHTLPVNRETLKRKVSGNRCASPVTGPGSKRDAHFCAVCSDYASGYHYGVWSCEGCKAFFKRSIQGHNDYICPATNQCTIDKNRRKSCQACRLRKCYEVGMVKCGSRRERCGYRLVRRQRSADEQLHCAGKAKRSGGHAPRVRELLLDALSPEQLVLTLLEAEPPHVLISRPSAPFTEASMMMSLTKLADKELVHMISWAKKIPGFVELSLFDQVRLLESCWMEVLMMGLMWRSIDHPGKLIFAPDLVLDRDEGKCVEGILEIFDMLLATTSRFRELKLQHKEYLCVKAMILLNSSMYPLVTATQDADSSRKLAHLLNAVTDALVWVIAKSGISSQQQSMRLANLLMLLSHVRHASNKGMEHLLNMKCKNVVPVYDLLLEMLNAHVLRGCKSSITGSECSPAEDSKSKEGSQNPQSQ
With `Cc1ccc(S(=O)(=O)Cc2ccc(C(=O)N3CCC4(CC3)OCCO4)o2)cc1`, the inhibition is 56%.

On to `CCOc1ccccc1N1C(=O)NC(=O)C(CCc2ccncc2)(CCc2ccncc2)C1=O`, for which the inhibition was 41%.

As for `COc1ccc(CC2NCCc3cc(OC)c(OC)cc32)cc1OC` (stereo unspecified), the inhibition is 10%.

For `COc1ccc2[nH]cc(CCN=C(N)N)c2c1`, the inhibition was 16%.

In the case of `COc1ccc(C2(CN)CCCC2)cc1`, the inhibition is 5%.

In the case of `N=c1c[n+](CCc2ccc(O)cc2)[n-]o1`, the inhibition was 29%.

Regarding `O=C1C2CCN(CC2)C1Cc1ccc(O)cc1` (stereo unspecified), the inhibition was 19%.

As for `O=C(O)c1cccc2c1NC(c1cccc([N+](=O)[O-])c1)C1CC(Sc3ccccc3[N+](=O)[O-])C(Cl)C21` (stereo unspecified), the inhibition was 67%.

For `O=C(O)c1ccc2c(c1)C1C(Cl)C(Sc3ccccc3[N+](=O)[O-])CC1C(c1cccc([N+](=O)[O-])c1)N2` (stereo unspecified), the inhibition is 0%.

`CC(=O)c1ccc2c(c1)C1C(Cl)C(Sc3ccccc3[N+](=O)[O-])CC1C(c1ccccc1[N+](=O)[O-])N2` (stereo unspecified): the inhibition was 36%.

For the compound `COc1cc2c(cc1OC)CC(C)(C)NC2`, the inhibition was 11%.

For `COc1ccc(Cn2c(N)c(C(=O)NCc3ccco3)c3nc4ccccc4nc32)cc1`, the inhibition was 64%.

Turning to `CC(=O)c1ccc2c(c1)C1C(Cl)C(Sc3ccccc3[N+](=O)[O-])CC1C(c1ccccc1)N2` (stereo unspecified), the inhibition is 33%.

As for `CCNCC1(c2ccc(OC)c(OC)c2)CCCC1`, the inhibition is 14%.

With `Cc1ccc2c(c1Cl)NC(C(=O)O)C1CC(Sc3ccccc3[N+](=O)[O-])C(Cl)C21` (stereo unspecified), the inhibition was 21%.

Regarding `COc1ccc(C2(CN)CCCC2)cc1OC`, the inhibition was 8%.

`O=C(O)c1cccc2c1NC(C(=O)O)C1CC(Sc3ccccc3[N+](=O)[O-])C(Cl)C21` (stereo unspecified): the inhibition was 0%.

For `C[C@H]1CCC[C@@H](O)CCC/C=C/c2cc(O)cc(O)c2C(=O)O1`, the inhibition is 71% (active).

Take `CC(=O)c1ccc2c(c1)C1C(Cl)C(Sc3ccccc3[N+](=O)[O-])CC1C(C(=O)O)N2` (stereo unspecified): the inhibition is 34%.

Regarding `CC1(C)CC(CCNCc2ccc3c(c2)OCO3)(Cc2ccccc2)CCO1` (stereo unspecified), the inhibition was 16%.

As for `NC(=O)c1ccc(N=Nc2c(O)[nH]c(=O)[nH]c2=O)cc1`, the inhibition is 11%.
